Measurements: the supplement of paper PMC6555819

Columns and labels:
Assay in all cases: PBM binding z-score (relative to random genomic background probes); higher = stronger binding; sequences stand for … in GC…GCGATTGACAGCGTAGAATGAAGG
[1] = tested on: PPARg:RXRa DBDmut IVT, anti-RXR (DBD mutation: RXRa K156A/R161A, NR concentration 270 nM, RXRa partner concentration 90 nM)
Procedure, shortened: (§1)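 Custom Agilent 4×180K protein-binding microarrays carried double-stranded probes, each with a 34-nt variable region. These regions held direct-repeat seeds, single-nucleotide variants, half-site ablations and random human genomic background sequences. Ligand-free nuclear receptor dimers were incubated on the arrays for 1 h, antibodies against each partner (one per run) detected binding, and scanned fluorescence was regression-normalized. Binding z-scores take the random background probes as reference.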

[2] = tested on: PPARg:RXRa IVT, anti-PPARg (NR concentration 270 nM, RXRa partner concentration 90 nM)
Procedure, shortened: as §1

[3] = tested on: PPARg DBDmut:RXRa IVT, anti-PPARg (DBD mutation: PPARg1 K132A/R137A, NR concentration 270 nM, RXRa partner concentration 90 nM)
Procedure, shortened: as §1

[4] = tested on: PPARg DBDmut IVT, anti-PPARg (DBD mutation: PPARg1 K132A/R137A, NR concentration 270 nM)
Procedure, shortened: as §1

[5] = tested on: PPARg homodimer (NR concentration 180 nM)
Procedure, shortened: as §1

[6] = tested on: PXR:RXRa (NR concentration 270 nM, RXRa partner concentration 90 nM)
Procedure, shortened: as §1

[7] = tested on: PXR homodimer (NR concentration 270 nM)
Procedure, shortened: as §1

[8] = tested on: RARa:RXR (NR concentration 270 nM, RXRa partner concentration 90 nM)
Procedure, shortened: as §1

[9] = tested on: RARa homodimer (NR concentration 270 nM)
Procedure, shortened: as §1

[10] = tested on: RARb:RXRa (NR concentration 270 nM, RXRa partner concentration 90 nM)
Procedure, shortened: as §1

Sequence	PBM binding z-score [1]	PBM binding z-score [2]	PBM binding z-score [3]	PBM binding z-score [4]	PBM binding z-score [5]	PBM binding z-score [6]	PBM binding z-score [7]	PBM binding z-score [8]	PBM binding z-score [9]	PBM binding z-score [10]
TAGCCTAGGTCATTGGGCCAATATAGTACGCATC	3.03	4.13	0.385	0.532	1.58	1.83	-0.353	2.69	-0.0412	3.6
CCTAGCAGGCCAATCTGGGTCACTCTAGGCTTGA	3.94	4.77	-0.959	-1.14	0.236	0.544	-0.524	1.17	-1.01	1.28
GTAACGAGGGCATTCGAGTTGATAGCATGGCGAT	3.16	2.66	0.308	-0.0825	-0.229	3.76	2.23	0.683	-0.277	1.89
ATCTCTAGGTAAGACTCGGTTCAGTGAAGAACGC	2.07	1.14	0.784	0.701	0.702	0.669	1.18	0.0867	1.5	0.192
TCGAGTAGGTTAGTCGGGGCATACAGCCAACATA	2.34	1.89	-0.401	-0.126	-0.0659	0.333	0.0501	0.379	-0.329	0.592
TCTCGGAGGACACGAAGGTCGGAGCTTTCCAGAG	1.25	0.119	-2.18	-1.55	-0.462	0.265	-0.139	0.366	-1.24	1.81
TCTTATAGATCAACAGGAGGTTAAGAAAGATCGA	2.24	0.332	0.51	0.867	0.452	0.958	0.0264	1.46	0.64	0.877
TAGCCTTGGTCATTGGGCCAGTATAGTACGCATC	-0.486	0.545	-0.509	-0.603	-0.625	-0.515	-0.596	-0.324	-0.586	0.69
TCTTGTACATCAGCAGGTTAAGAAAGCTGGCCAA	1.51	0.722	-0.0534	0.403	-0.0357	0.478	-0.155	0.59	0.183	0.473
CCTACTGGGCCACGAAACGTCATTGATTCAGTGA	5.46	4.94	0.954	0.628	-0.288	-0.903	-0.805	-0.908	-0.363	0.0906
CGTCCAAGGTCAAGGTCAGTGAAAGAGACTCGAA	3.52	4.76	0.429	0.164	4.38	4.81	1.28	5.07	1.75	5.75
ATATGTAGATTAAGGGTCATTCAGGTTGGTTCGC	1.15	3.34	1.32	1.38	3.29	4.89	2.6	4.45	2.24	2.88
GGAACGAGGGCACAGTTGATAGCATCTGTCGACG	3.74	3.92	0.579	-0.629	0.434	0.227	-0.335	0.367	-0.231	2.02
TCATATAGGTAAATGCTAGGTGAAATTCCGATCT	3.98	2.41	0.621	1.13	1.04	0.404	0.241	0.848	1.28	0.363
AATACAGGCTCACTAGGCCAGAGTAGGTACGAAT	0.83	1.96	0.786	0.55	-0.108	-0.759	-0.466	-0.759	-0.709	-0.981
GCAGAGAGGTGAAACGCAGGTAACTCAGGGTGGC	2.17	1.97	-0.463	-1.39	-0.0516	0.34	-0.544	1.48	-0.435	1.88
CCTACTGTGCCAAAGGTCATTGATTCCAATGCTC	5.24	5.97	0.578	0.496	4.4	5.42	2.77	5.77	2.56	4.63
GGAACGAGGGAAAAGTTGATAGCATCTGTCGACG	-0.174	0.0196	-0.986	-1.13	-0.562	-0.557	-0.343	-0.659	-0.0387	-0.212
CCGACTGGGGCATAAGGCTACCATAAGCCAGCCC	2.4	2.19	-1.08	-1.23	0.226	-0.731	-0.51	-0.184	0.133	0.337
ATATGTAGGTTATCGGGACATTCAGTTTGCGCAT	7.42	6.98	2.35	2.08	2.64	0.647	1.45	0.532	1.55	1.06
TCTTGTAGATCAAGCAGGTGAAGAAAGCCTGAGT	1.7	0.945	0.265	-0.33	-0.0595	0.043	-0.139	0.061	-0.384	-0.159
ACAGGCAGGTGATGAAGGTAACTCAGGCTATCAT	0.0324	0.0841	0.243	-0.423	-0.139	-0.235	0.0904	-0.0555	0.0189	0.121
CCAGACAGGTGTAAGGTAACTCAGTCTGGTACGC	-0.423	-0.31	-0.287	-0.728	0.365	-0.318	-0.0688	-0.0779	-0.14	-0.403
TCTTGTAGTTCAAGCAGGTTAAGAAAGCCTGAGT	1.37	0.625	-0.45	-0.0561	0.815	2.26	1.78	1.59	0.00762	2.3
